PubChem BioAssay (NCI)
The panel holds about 83,000 compounds, 20% with a hit somewhere; the sample as a whole holds those more often.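 Values shown are percent growth following 48 h exposure of cells in 96-well plates to a single concentration of compound; below 10 was considered active.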 Unmarked numbers belong to inactive results. Active and inactive are the calls of the source.

Assays:
Experiment in all cases: NCI-60 one-dose screen, 48 h (100 = growth as untreated, 0 = no growth, -100 = all killed)
Settings in all cases: 10 µM unless noted
[1] = tested on: SR leukemia
[2] = tested on: RPMI-8226 leukemia
[3] = tested on: OVCAR-8 ovarian
[4] = tested on: OVCAR-5 ovarian
[5] = tested on: OVCAR-4 ovarian
[6] = tested on: SK-OV-3 ovarian
[7] = tested on: IGROV1 ovarian
[8] = tested on: OVCAR-3 ovarian
[9] = tested on: HS 578T breast
[10] = tested on: NCI/ADR-RES ovarian

Structure (SMILES)	growth [1]	growth [2]	growth [3]	growth [4]	growth [5]	growth [6]	growth [7]	growth [8]	growth [9]	growth [10]
Nc1ccc(CCCCc2ccccc2)c(Cl)c1	92.7%	85.4%	94%	96.7%	84.4%	98.7%	87.2%	94.3%	93.7%	104%
N#Cc1c(N)nc2c(nnn2-c2cccc(C(F)(F)F)c2)c1N	83.1%	82.4%	89.3%	102%	87.5%	84.9%	81.1%	97.9%	46.2%	95.8%
Cc1ccc(Nc2ccc(Nc3ccc(C)cc3S(=O)(=O)O)c3c2C(=O)c2ccccc2C3=O)c(S(=O)(=O)O)c1	108%	87.8%	97.6%	106%	102%	111%	114%	95.5%	88.7%	102%
CCN(CC)CCNc1ccc(C)c2sc3cc(C)ccc3c(=O)c12	6.89% (active)	10.4%	57%	79.5%	85.3%	74.8%	52.4%	76.6%	73%	59.2%
NC(N)=N/N=C/c1ccc(Br)cc1	18.4%	21.5%	78.9%	73.5%	51.8%	-19.4% (active)	19.3%	62.3%	67.5%	28.2%
CCNCCNc1cc(-c2ccc(F)cc2)c(C#N)c2nc3ccccc3n12	-23% (active)	36.4%	42.2%	89.9%	31%	94.5%	60.4%	0.676% (active)	64.2%	55.4%
O=C(Nc1ccc(N2CCCCC2)c(Cl)c1)c1ccc(Br)o1	40.8%	55.7%	59%	114%	73%	107%	75.1%	43.6%	72.8%	68%
COC(=O)Nc1nc2ccc(C(=O)C3CC3)cc2[nH]1	-21.7% (active)	-19.7% (active)	8.29% (active)	48.9%	44.7%	22.7%	-59.4% (active)	-61.7% (active)	-17.7% (active)	9.11% (active)
COc1ccc(N=c2nc3sc4cc(Cl)ccc4n3c(N)c2C#N)cc1	91.2%	101%	59.3%	107%	55.6%	59.4%	80.4%	114%	34.5%	63.8%
NC(N)=N/N=C(/c1ccccc1)c1ccccc1F	3.14% (active)	-36.8% (active)	45.5%	76.4%	36.7%	19.5%	20.7%	-0.0856% (active)	38.5%	59.6%
COc1cccc(CCC2CCCN(c3cc(C)nc(N)n3)C2)c1 (stereo not given)	26.7%	18.4%	24.4%	33.9%	52.2%	40.5%	31.3%	11.4%	56.8%	6.21% (active)
CCOC(=O)c1c(C)[nH]c(C(=O)CCC(=O)OC)c1C	92.5%	95.8%	103%	100%	107%	101%	104%	105%	124%	97.9%
C=CCO[C@H]1CO[C@H]2[C@@H]1OC[C@@H]2Oc1ccc(Nc2ccnc(Nc3ccc(O[C@H]4CO[C@H]5[C@@H]4OC[C@@H]5OCC=C)c(Cl)c3)n2)cc1Cl	-1.74% (active)	-32.7% (active)	-4.18% (active)	-55.7% (active)	-86.7% (active)	115%	-94.1% (active)	-85.5% (active)	-38.6% (active)	-63.6% (active)
O=C(NCOC(O)C(Cl)(Cl)Cl)NCOC(O)C(Cl)(Cl)Cl (stereo not given)	109%	105%	104%	89.7%	108%	90%	99.1%	116%	108%	103%
CCCNCC(=O)Nc1ccc(C(=O)OC(C)(C)CC)cc1	90.6%	99.8%	104%	111%	118%	105%	99.5%	102%	105%	105%
CCCCCCCC/C=C\CCCCCCCC(=O)Oc1cccc2cccnc12	45.9%	297%	89.7%	104%	128%	112%	85.4%	-2.34% (active)	138%	99.1%
Cc1nc(Nc2ccc(S(=O)(=O)Nc3cc(C)on3)cc2)c2ccccc2n1	111%	111%	104%	101%	105%	93%	96.9%	103%	108%	107%
CCOC(=O)c1ccc(-c2ccc3cc(OC)ccc3c2)nc1C	78.3%	105%	107%	95.4%	112%	98.6%	102%	106%	120%	108%
CC(=O)Nc1ccc2c(c1)Cc1c(F)cccc1-2	98.2%	94.1%	95.2%	106%	106%	115%	98.8%	105%	115%	107%
CCN(CCO)CC(=O)c1cc(Cl)cc(Cl)c1Cl	95.4%	97.1%	103%	109%	115%	102%	109%	106%	101%	102%
CC(=O)c1sc(-c2ccccc2)cc1N	88.4%	98.1%	92.8%	100%	94.2%	89.6%	105%	103%	89.1%	105%
Cc1nc(Nc2ccc(NC(=S)Nc3ccccc3)cc2)nc2nc(SCc3ccccc3)[nH]c(=O)c12	61.8%	67%	82.4%	102%	106%	109%	65.7%	112%	105%	110%
CCNCCNc1cc(C2CCCC2)c(C#N)c2nc3ccccc3n12	-4.31% (active)	1.72% (active)	28.6%	71.2%	-13.5% (active)	40.5%	43.7%	-82% (active)	-6.97% (active)	33.1%
CCOC(=O)c1c(C)nc2c(c1N)/C(=C/c1cc(OC)c(OC)c(OC)c1)C(=O)N2c1ccc(OC)cc1	12.4%	-6.44% (active)	37.7%	85.7%	87%	105%	33.6%	42.1%	95.1%	34.7%
CCOc1ccc2nc(-c3cccc(OCC(=O)NC(C)C)c3)nc(Nc3ccc(-c4cn[nH]c4)cc3)c2c1	0.178% (active)	-18.4% (active)	-22.7% (active)	40.8%	-60.3% (active)	68.4%	20.9%	-3.59% (active)	-44.5% (active)	14.3%
CNC(=O)c1cc(Oc2ccc3nc(Nc4cc(Cl)cc(Cl)c4)ccc3c2)ccn1	6.56% (active)	57.6%	67.9%	104%	57.2%	86.2%	79.6%	57.8%	64.5%	35.6%
Nc1c(-c2nc3ccc(Br)cc3c(=O)[nH]2)nnn1-c1ccccc1	57.7%	92.1%	97.7%	95.8%	6.63% (active)	112%	90.3%	80.2%	91.8%	80.9%
C=C(C)[C@@H]1CC[C@@]2(C(=O)O)CC[C@]3(C)C(CCC4[C@@]5(C)CCC(OS(=O)(=O)c6ccccc6)C(C)(C)C5CC[C@]43C)C12 (stereo not given in full)	56.7%	30.4%	38.1%	89.7%	54.7%	74.4%	93.7%	50.8%	67.5%	52.5%
